58 molecules from PubChem BioAssay AID2013 (Sanford-Burnham Center for Chemical Genomics, 2009) can be followed below.

Where “and” joins values, the source holds several entries; their conditions need not be identical. Equal values may be shown once. The campaign covered roughly 290,000 compounds. About 370 (0.13%) were called active.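 Rule for the calls: active = spots per cell inhibited over 60%, with over 100 cells counted and total cytoplasm intensity under 500,000; inconclusive = wells with under 100 cells, flagged as likely toxic; inactive = the rest.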 For the sample, actives were picked, then their nearest neighbours and some compounds at random. Potency and affinity values are given separately.

The assay deals with G-protein coupled receptor 55 (Homo sapiens) (UniProt Q9Y2T6). Nature of the assay: inhibition of LPI-stimulated GPR55 beta-arrestin translocation – imaging, U2OS, beta-arrestin-GFP, LPI agonist, primary screen (AID 2013).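 Note: U2OS cells stably carrying GPR55 and arrestin-GFP stimulated by 5 µM LPI near EC80; imaged beta-arrestin-GFP aggregate spots per cell after agonist stimulation; plate controls were LPI-stimulated DMSO wells for no effect and DMSO wells without LPI for full effect.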 The conditions noted are these: LPI antagonism, at 10 µM, hits give high values.
Chain of G-protein coupled receptor 55 (Homo sapiens) (Q9Y2T6 whole entry, looked up): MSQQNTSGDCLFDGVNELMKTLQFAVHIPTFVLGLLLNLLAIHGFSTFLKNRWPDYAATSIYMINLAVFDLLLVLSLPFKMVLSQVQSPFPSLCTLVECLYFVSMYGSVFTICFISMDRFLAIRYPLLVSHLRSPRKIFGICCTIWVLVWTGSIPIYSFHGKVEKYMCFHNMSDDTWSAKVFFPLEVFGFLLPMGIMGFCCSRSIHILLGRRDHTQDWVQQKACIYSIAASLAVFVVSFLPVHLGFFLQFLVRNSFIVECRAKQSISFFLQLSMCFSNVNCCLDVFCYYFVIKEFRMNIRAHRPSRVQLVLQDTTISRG
Usually inhibition stands for the change of the read-out against control, counted positive when it falls. For the molecule `CNS(=O)(=O)c1ccc(Oc2ccc(S(=O)(=O)NC)cc2)cc1`, the inhibition is 19% (inactive).
Turning to `CCOC(=O)CSc1nc2c(sc(=S)n2-c2ccc(OCC)cc2)c(=O)[nH]1`, the inhibition was -5.3% (inactive).
Regarding `Cc1ccc2c(c1)C1(C(=O)N2C)N2CC3(C)CN1CC(C)(C2)C3=O` (stereo not drawn), the inhibition was -15.5% (inactive).
On to `O=C(NCc1ccccc1)c1ccc(C2SCC(=O)N2Cc2ccccc2)cc1` (stereo not drawn), for which the inhibition was 4.1% (inactive).
As to `O=C(CC12CC3CC(CC(C3)C1)C2)NCc1ccco1`, the inhibition was 11.3% (inactive).
With `O=C(Nc1nc(-c2ccc(Cl)cc2Cl)cs1)c1ccc(OCC2CCCO2)cc1` (stereo not drawn), the inhibition is 96% (active).
Take `COc1cc(/C=C2/C(=O)NN(c3ccc(C)c(Cl)c3)C2=O)cc([N+](=O)[O-])c1O`: the inhibition was 2.2% (inactive).
Take `Cc1ccnc(NC2(C(F)(F)F)N=C(c3ccccc3)NC2=O)c1` (stereo not drawn): the inhibition is -6% (inactive).
Take `COc1ccc(CS(=O)(=O)/C(Cl)=C(/Cl)C(=O)Nc2ccc(OC)nc2)cc1`: the inhibition is 2% (inactive).
For the molecule `COC(=O)COc1ccc(S(=O)(=O)NCc2ccco2)cc1`, the inhibition is 10.1% (inactive).
In the case of `CCOC(=O)C(C)(C)N(Cc1cccc(C)c1)S(=O)(=O)c1ccc(Cl)c([N+](=O)[O-])c1` it was 73.8% (active); in that of `CCN1CCCC1CN(Cc1cc2ccc(C)cc2[nH]c1=O)C(=S)Nc1ccc(F)cc1` (stereo not drawn), 23.5% (inactive); in that of `COc1ccc(CCNC(=O)C/C(C)=N/NC(=O)c2ccc([N+](=O)[O-])cc2Cl)cc1OC`, 5.9% (inactive).
Take `CNC(=S)N(CCc1c(C)[nH]c2ccc(Cl)cc12)Cc1cccs1`: the inhibition was 79.7% (active).
For the molecule `CCn1cnc2sc(C(=O)Oc3cccc(C)c3)c(C)c2c1=O`, the inhibition was -14% (inactive).
In the case of `Cc1nc(N2CCN(C(=O)c3ccco3)CC2)c2c3c(sc2n1)CCC3` it was 46.7% (inactive).
In the case of `Cc1ccc(S(C)(=O)=NS(=O)(=O)c2cccc3nsnc23)cc1` (stereo not drawn), the inhibition was 5% (inactive).
As to `COc1ccc(Cl)cc1-n1c(C)cc(C=O)c1C`, the inhibition was -3.7% (inactive).
On to `CC(C)(C)c1ccc(S(=O)(=O)Nc2ccc(Cc3ccncc3)cc2)cc1`, for which the inhibition is 80.2% (active).
In the case of `Cc1ccc(C(=O)Nc2ccccc2N2CCCCC2)cc1` it was 0.4% (inactive).
Regarding `COc1ccc(N=Nc2nc(-c3ccccc3)c(-c3ccccc3)[nH]2)cc1`, the inhibition is 19% (inactive).
In the case of `CCOC(=O)c1cc2c(=O)n3cccc(C)c3nc2n(C)c1=N` it was 4.1% (inactive).
For `O=C(CCCn1c(=S)[nH]c2cc3c(cc2c1=O)OCO3)N1CCN(c2ccccn2)CC1`, the inhibition is 10.5% (inactive).
For the molecule `Cc1cc(C)c(C(=O)Nc2ccc(S(=O)(=O)Nc3onc(C)c3C)cc2)c(C)c1`, the inhibition was 4.6% (inactive).
`COc1ccc(C(C(=O)NCCC(C)C)N(CCCO)C(=O)c2snc(C(N)=O)c2N)cc1OC` (stereo not drawn): the inhibition was 5% (inactive).
For the molecule `Cc1ccc(S(=O)(=O)NCCc2nnc3ccc(SCC(=O)Nc4nc5ccccc5s4)nn23)cc1`, the inhibition is -1.2% (inactive).
Turning to `Cc1ccccc1C(=O)NC(=S)NCCC1=CCCCC1`, the inhibition is 1% (inactive).
As for `C=CCNC(=O)C1CCC(=O)N1S(=O)(=O)c1ccc(C)cc1` (stereo not drawn), the inhibition was 9.3% (inactive).
As for `C=CCNC(=O)/C(C#N)=C/c1ccccc1[N+](=O)[O-]`, the inhibition is 13.3% (inactive).
For the molecule `CCCCCn1c(=O)[nH]c2cc(C(=O)NCc3ccc4c(c3)OCO4)ccc2c1=O`, the inhibition is 31.9% (inactive).
Regarding `COc1ccc(S(=O)(=O)n2nc(OC(=O)c3c(-c4ccccc4Cl)noc3C)cc2N)cc1`, the inhibition was -4.9% (inactive).
For `CC(C)=CC(=O)OCc1csc(CC(=O)Nc2ccccc2C)n1`, the inhibition is 8.4% (inactive).
In the case of `Cc1cccc2c1CC(C)(C)NC2=C(C#N)C#N`, the inhibition is 5% (inactive).
Consider `O=C(Nc1ccnc(=O)[nH]1)c1sc2ccccc2c1Cl`, for which the inhibition was 5.4% (inactive).
In the case of `CC1CC(N(C(=O)c2ccc(Cl)cc2)c2ccccc2)c2ccccc2N1C(=O)c1ccco1` (stereo not drawn) it was 10.9% (inactive); in that of `S=c1[nH]nc(CCc2ccc(Cl)cc2)o1`, 9.7% (inactive); in that of `COc1ccc(CCN2C(=O)c3[nH]nc(-c4ccccc4O)c3C2c2cccc(Cl)c2)cc1` (stereo not drawn), 4.8% (inactive).
As for `Cc1ccc(C(C)C)cc1S(=O)(=O)NCc1ccccn1`, the inhibition was 8.4% (inactive).
For `O=C(c1cccc(S(=O)(=O)N2CCN(c3ccccc3)CC2)c1)N1CC=C(c2ccccc2)CC1`, the inhibition is 4.3% (inactive).
Take `Cn1c(=O)c2c(ncn2Cc2nnc(N)s2)n(C)c1=O`: the inhibition was 3.3% (inactive).
The value for `CCCNC(=O)c1nnsc1Sc1ccc(Cl)cc1` was -10.7% (inactive).
In the case of `COc1cc(Br)c(-c2sc(Nc3ccccc3)n[n+]2-c2ccccc2)cc1OC` it was 40.4% (inactive).
Turning to `O=C(c1ccc(O)cc1)c1ccc(C(=O)c2ccc(O)cc2)cc1`, the inhibition was 9.7% (inactive) and -6% (inactive).
For the molecule `C#CCn1c(CCNC(=O)c2ccco2)nc2ccccc21`, the inhibition is -12.6% (inactive).
The value for `CCN=C1S/C(=C\c2cn(C(C)=O)nc2-c2ccccc2)C(=O)N1CC` was -15.2% (inactive).
Turning to `Cc1ccc(-c2ccc(/C=C3\SC(N4CCOCC4)=NC3=O)o2)cc1`, the inhibition is 16.2% (inactive).
With `O=C(O)CNS(=O)(=O)c1ccc(F)cc1`, the inhibition is 0.5% (inactive).
As for `O=c1[nH]c2ccccc2nc1-c1ccccc1`, the inhibition was 5.1% (inactive).
With `CC[n+]1c(/C=C/c2ccc(N(C)C)cc2)ccc2ccccc21`, the inhibition was -0.1% (inactive).
`CC(=O)/C=C1\N(C)c2ccc(C)cc2C1(C)C`: the inhibition was 9.7% (inactive).
As for `Cc1ccccc1NC(=O)Nc1cc(S(N)(=O)=O)ccc1C`, the inhibition was -2.7% (inactive).
In the case of `COc1ccc(C2Nc3cc(OC)ccc3-n3cccc32)cc1` (stereo not drawn) it was 8.6% (inactive); in that of `N=C1S/C(=C\c2cccc3ccccc23)C(=O)N1c1ccc(F)cc1`, -1.5% (inactive); in that of `O=C(Nc1ccc(C(O)(C(F)(F)F)C(F)(F)F)cc1)c1ccc(Cl)c([N+](=O)[O-])c1`, 88.6% (active).
With `N#Cc1c(N)nc(SCC(=O)C23CC4CC(CC(C4)C2)C3)c(C#N)c1-c1ccc(Cl)cc1`, the inhibition was 0.2% (inactive).
On to `Cc1ccc(NC(=S)NNC(=O)c2c([N+](=O)[O-])c(C)nn2C)cc1`, for which the inhibition was -1.6% (inactive).
Consider `CCOC(=O)c1c(-c2ccccc2)oc2ccc(O)c(CN3CCOCC3)c12`, for which the inhibition was 34.5% (inactive).
For `CC(C)N1CCC(N2CCN(Cc3ccc(-c4ccc(Cl)cc4)o3)CC2CCO)CC1` (stereo not drawn), the inhibition is 0.6% (inactive).
